Laboratory results as given in PubChem BioAssay (NCI).
Compounds without any hit were thinned out: in the full panel of roughly 83,000, 20% have a hit.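 Treatment: one concentration, 48 hours, 96-well format. Scoring: percent growth, with anything below 10 considered active.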 Unmarked numbers belong to inactive results. Calls of active or inactive are those of the source.

What was measured:
Test in all cases: NCI-60 one-dose screen, 48 h (100 = growth as untreated, 0 = no growth, -100 = all killed)
RPMI-8226 leukemia = conditions: 10 µM unless noted
OVCAR-8 ovarian = conditions: 10 µM unless noted
OVCAR-4 ovarian = conditions: 10 µM unless noted
SK-OV-3 ovarian = conditions: 10 µM unless noted
IGROV1 ovarian = conditions: 10 µM unless noted
OVCAR-3 ovarian = conditions: 10 µM unless noted
HS 578T breast = conditions: 10 µM unless noted
NCI/ADR-RES ovarian = conditions: 10 µM unless noted
T-47D breast = conditions: 10 µM unless noted
BT-549 breast = conditions: 10 µM unless noted
MDA-MB-435 melanoma = conditions: 10 µM unless noted
SW-620 colon = conditions: 10 µM unless noted
MCF7 breast = conditions: 10 µM
HCT-116 colon = conditions: 10 µM unless noted
HCC-2998 colon = conditions: 10 µM unless noted
KM12 colon = conditions: 10 µM unless noted
OVCAR-5 ovarian = conditions: 10 µM unless noted

SMILES: CC(C)[C@H](NC(=O)Cn1cc(C(=O)O)nn1)C(=O)O
- growth (RPMI-8226 leukemia): 105%
- growth (OVCAR-8 ovarian): 98.1%
- growth (OVCAR-4 ovarian): 104%
- growth (SK-OV-3 ovarian): 106%
- growth (IGROV1 ovarian): 111%
- growth (OVCAR-3 ovarian): 108%
- growth (HS 578T breast): 112%
- growth (NCI/ADR-RES ovarian): 106%
- growth (T-47D breast): 106%
- growth (BT-549 breast): 104%
- growth (MDA-MB-435 melanoma): 98.8%
- growth (SW-620 colon): 108%
- growth (MCF7 breast): 97.1%
- growth (HCT-116 colon): 102%
- growth (HCC-2998 colon): 107%
- growth (KM12 colon): 103%

SMILES: CCCC(c1nnnn1C1CCCCC1)N1CCN(C(=O)c2ccco2)CC1 (stereo not drawn)
- growth (RPMI-8226 leukemia): 28.9%
- growth (OVCAR-8 ovarian): 86.4%
- growth (OVCAR-5 ovarian): 89.4%
- growth (SK-OV-3 ovarian): 79.5%
- growth (IGROV1 ovarian): 69.2%
- growth (OVCAR-3 ovarian): 25.2%
- growth (HS 578T breast): 60.7%
- growth (NCI/ADR-RES ovarian): 46.1%
- growth (T-47D breast): 92.9%
- growth (MDA-MB-435 melanoma): -21.7% (active)
- growth (SW-620 colon): 22.4%
- growth (MCF7 breast): 45.4%
- growth (HCT-116 colon): 31.7%
- growth (HCC-2998 colon): 76.4%
- growth (KM12 colon): 47.5%

SMILES: CN(C)c1ccc(/C=C/c2ccnc3c(O)cccc23)cc1
- growth (RPMI-8226 leukemia): 1.91% (active)
- growth (OVCAR-5 ovarian): 35.5%
- growth (OVCAR-4 ovarian): 31.9%
- growth (SK-OV-3 ovarian): 24.7%
- growth (IGROV1 ovarian): 11.4%
- growth (OVCAR-3 ovarian): 29.7%
- growth (HS 578T breast): 43%
- growth (NCI/ADR-RES ovarian): 19.5%
- growth (T-47D breast): 16.9%
- growth (BT-549 breast): 17.8%
- growth (MDA-MB-435 melanoma): 18.6%
- growth (SW-620 colon): 21.6%
- growth (MCF7 breast): 18.2%
- growth (HCT-116 colon): 18.6%
- growth (HCC-2998 colon): 55.7%
- growth (KM12 colon): 16.2%

SMILES: COc1ccc(S(=O)(=O)N(Cc2ccc3c(n2)C=CC(C)(C)O3)C2CCC2)cc1OC
- growth (RPMI-8226 leukemia): -47.2% (active)
- growth (OVCAR-5 ovarian): 27.2%
- growth (OVCAR-4 ovarian): -13.8% (active)
- growth (SK-OV-3 ovarian): -3.43% (active)
- growth (IGROV1 ovarian): -23.9% (active)
- growth (OVCAR-3 ovarian): -26.6% (active)
- growth (HS 578T breast): 12.8%
- growth (NCI/ADR-RES ovarian): 6.95% (active)
- growth (T-47D breast): 0.329% (active)
- growth (BT-549 breast): -25.2% (active)
- growth (MDA-MB-435 melanoma): -34.7% (active)
- growth (SW-620 colon): 3.81% (active)
- growth (MCF7 breast): 2.14% (active)
- growth (HCT-116 colon): -5.68% (active)
- growth (HCC-2998 colon): -1.63% (active)
- growth (KM12 colon): -1.42% (active)

SMILES: CC1=C(C(=O)OCC2CCN(C(=O)OC(C)(C)C)CC2)[C@H](c2cccc(Br)c2)C2=C(CC(C)(C)CC2=O)N1
- growth (RPMI-8226 leukemia): 18.6%
- growth (OVCAR-5 ovarian): 64.8%
- growth (OVCAR-4 ovarian): 40%
- growth (SK-OV-3 ovarian): 56%
- growth (IGROV1 ovarian): 35.9%
- growth (OVCAR-3 ovarian): 30.9%
- growth (HS 578T breast): 53.5%
- growth (NCI/ADR-RES ovarian): 25.3%
- growth (T-47D breast): 22%
- growth (MDA-MB-435 melanoma): 24.9%
- growth (SW-620 colon): 28.2%
- growth (MCF7 breast): 13.8%
- growth (HCT-116 colon): 17.7%
- growth (HCC-2998 colon): 49.2%
- growth (KM12 colon): 25%

SMILES: O=C(Nc1ccccc1O)c1ccc(Oc2cccc(C(=O)Nc3ccccc3O)c2)cc1
- growth (RPMI-8226 leukemia): 8.97% (active)
- growth (OVCAR-8 ovarian): 16.7%
- growth (OVCAR-5 ovarian): 50.7%
- growth (SK-OV-3 ovarian): 26.6%
- growth (IGROV1 ovarian): 18.6%
- growth (OVCAR-3 ovarian): 27.3%
- growth (HS 578T breast): 40.6%
- growth (NCI/ADR-RES ovarian): 5.02% (active)
- growth (T-47D breast): 26.1%
- growth (BT-549 breast): 3.78% (active)
- growth (MDA-MB-435 melanoma): 28.3%
- growth (SW-620 colon): 18.4%
- growth (MCF7 breast): 11.3%
- growth (HCT-116 colon): 9.66% (active)
- growth (HCC-2998 colon): 21%
- growth (KM12 colon): 15.8%

SMILES: COc1ccc(C(=O)Nc2ccc3nc(N4CCCCC4)cc(C)c3c2)cc1OC
- growth (RPMI-8226 leukemia): 61.8%
- growth (OVCAR-8 ovarian): 94.1%
- growth (OVCAR-5 ovarian): 89.1%
- growth (SK-OV-3 ovarian): 114%
- growth (OVCAR-3 ovarian): 59.1%
- growth (HS 578T breast): 77.9%
- growth (NCI/ADR-RES ovarian): 98.3%
- growth (T-47D breast): 94.8%
- growth (BT-549 breast): 90.6%
- growth (MDA-MB-435 melanoma): 88.2%
- growth (SW-620 colon): 23.7%
- growth (MCF7 breast): 80.2%
- growth (HCT-116 colon): 64.2%
- growth (HCC-2998 colon): 66.5%

SMILES: COc1ccc(OC)c(NC(=O)/C(C#N)=C/c2ccco2)c1
- growth (RPMI-8226 leukemia): 93.7%
- growth (OVCAR-5 ovarian): 115%
- growth (OVCAR-4 ovarian): 77%
- growth (SK-OV-3 ovarian): 88.2%
- growth (IGROV1 ovarian): 92.7%
- growth (OVCAR-3 ovarian): 110%
- growth (HS 578T breast): 108%
- growth (NCI/ADR-RES ovarian): 103%
- growth (T-47D breast): 57.5%
- growth (MDA-MB-435 melanoma): 98.8%
- growth (SW-620 colon): 106%
- growth (MCF7 breast): 47.9%
- growth (HCT-116 colon): 95.1%
- growth (KM12 colon): 95.5%

SMILES: CCOC(=O)C1=C(C)N=c2s/c(=C\c3ccccc3O)c(=O)n2C1c1ccc(OC)c2ccccc12 (stereo not drawn)
- growth (RPMI-8226 leukemia): -15.1% (active)
- growth (OVCAR-5 ovarian): 51.6%
- growth (OVCAR-4 ovarian): 38.6%
- growth (SK-OV-3 ovarian): 61.7%
- growth (IGROV1 ovarian): 16.3%
- growth (OVCAR-3 ovarian): 10.1%
- growth (HS 578T breast): 10.4%
- growth (NCI/ADR-RES ovarian): 48.3%
- growth (T-47D breast): 23.3%
- growth (BT-549 breast): 60.3%
- growth (MDA-MB-435 melanoma): -76.6% (active)
- growth (SW-620 colon): -78.2% (active)
- growth (MCF7 breast): -75.4% (active)
- growth (HCT-116 colon): 11.6%
- growth (HCC-2998 colon): -86.7% (active)
- growth (KM12 colon): 8.88% (active)

SMILES: O=c1[nH]nnc2c1ncn2C1OC(CO)C(O)C1O (stereo not drawn)
- growth (RPMI-8226 leukemia): 37.6%
- growth (OVCAR-5 ovarian): 87.4%
- growth (OVCAR-4 ovarian): 35.9%
- growth (SK-OV-3 ovarian): 14.5%
- growth (IGROV1 ovarian): 32.7%
- growth (OVCAR-3 ovarian): 41.7%
- growth (HS 578T breast): 103%
- growth (NCI/ADR-RES ovarian): 39.5%
- growth (T-47D breast): 77.1%
- growth (MDA-MB-435 melanoma): 76.5%
- growth (SW-620 colon): 63.3%
- growth (MCF7 breast): 63.9%
- growth (HCT-116 colon): 51.8%
- growth (HCC-2998 colon): 34.4%
- growth (KM12 colon): 60.7%
